Assay results as given in ChEMBL document CHEMBL1857833, “Screening and optimization of specific chemical series against human African Trypanosomiasis (HAT)”.
Where “and” joins values, the source holds several entries; their conditions need not be identical. Identical values can stand only once. The whole screen tested about 4,400 compounds, of which about 390 (8.9%) showed an effect of 50% or more. This is one part of a sample in which strong results are shown more often than they occur.

The compounds below were run on Trypanosoma brucei (assay: DNDI: Inhibition of Human African Trypanosomiasis, SBRI 427, in vitro at 2 ug.mL-1).
Assay type: functional

Row | Structure (SMILES) | % inhibition
1 | O/N=C(\NCc1ccccc1)c1cccnc1Oc1ccc(-n2cncn2)cc1 | 21%
2 | CCc1nccn1Cc1coc(-c2cc(OC)c(OC)c(OC)c2)n1 | 9%
3 | c1ccc(CN2CCN(Cc3coc(-c4cccc5ccccc45)n3)CC2)cc1 | 18%
4 | COc1cc(C)ccc1Oc1nc(C)ccc1/C(=N/O)NCC1CC1 | 100%
5 | CC(C)c1ccc(N/C(=N\O)c2ccnc(Oc3ccc(F)c(F)c3)c2)cc1 | 22%
6 | COc1cc2c(cc1OC)C(C(C)C)N(Cc1coc(-c3ccc(C)cc3)n1)CC2 (configuration not stated) | 27%
7 | c1ccc(-c2nc(CN3CCN(C4CCCCC4)CC3)co2)cc1 | -4%
8 | COc1cccc(-c2nc(CN3CCN(c4ccccc4OC)CC3)co2)c1 | -9%
9 | O/N=C(\NCC1CCCCC1)c1ccnc(Oc2ccc(Cl)cc2)c1 | 98%
10 | CCOc1ccccc1-c1nc(Cn2ccnc2CC)co1 | -1%
11 | COc1cccc(-c2nc(CN(C)Cc3cc(OC)c(OC)c(OC)c3)co2)c1 | -4%
12 | Cc1ccc(/C(=N/O)NCc2ccc(C)o2)c(Oc2ccc3oc4ccccc4c3c2)n1 | 9%
13 | COc1ccc(CN/C(=N\O)c2cccnc2Oc2ccc(C)c3c2CCC3)cc1 | 9%
14 | CCCC1=NCCN1Cc1coc(-c2cccc(OCC)c2)n1 | 2%
15 | CC(C)COc1ncccc1/C(=N/O)N(C)Cc1cccnc1 | -1%
16 | CCCN(CC1CC1)/C(=N\O)c1cccnc1Oc1ccccc1OC | 24%
17 | CCOc1ccc(-c2nc(CNC3CCN(Cc4ccccc4)C3)co2)cc1 (configuration not stated) | 6%
18 | Cc1ccc(/C(=N/O)NCc2ccco2)c(Oc2ccc(F)cc2)n1 | 22%
19 | COc1cccc(N2CCN(Cc3coc(-c4ccc(Cl)cc4Cl)n3)CC2)c1 | 10%
20 | Cc1cccc(Oc2ccc(/C(=N/O)NCC3CCCCC3)cn2)c1 | 36%
21 | CCC(CC)N/C(=N\O)c1ccc(C)nc1Oc1ccc(SC)cc1 | 99%
22 | COCC(C)N/C(=N\O)c1ccnc(Oc2cccc(C(C)C)c2)c1 (configuration not stated) | 71%
23 | COc1ccc(Oc2nc(C)ccc2/C(=N/O)NCC2CCCCC2)cc1 | 24%
24 | Cc1cn(/C(=N\O)c2ccc(Oc3ccc(Cl)cc3)nc2)cn1 | 5%

Row | Structure (SMILES) | % inhibition
25 | Cc1cccc(Oc2ccc(/C(=N/O)NCc3cccnc3)cn2)c1 | 12%
26 | COCCN(/C(=N\O)c1ccc(Oc2ccc(C)cc2C)nc1)C(C)C | 5%
27 | CCC(C)(C)N/C(=N\O)c1ccc(C)nc1Oc1cc(C)cc(C)c1 | 24%
28 | CN(CC#N)Cc1coc(-c2cccs2)n1 | -11%
29 | Cc1ccc(Oc2nc(C)ccc2/C(=N/O)NCc2cccs2)cc1 | 16%
30 | Brc1ccccc1-c1nc(CN(Cc2ccccn2)Cc2ccccn2)co1 | 9%
31 | CCCC(CCC)NCc1coc(-c2ccc(O)cc2)n1 | 14%
32 | O/N=C(\NC1CCc2ccccc21)c1cccnc1Oc1ccc(F)cc1Cl (configuration not stated) | 9%
33 | Cc1cccc(-c2nc(CNC34C[C@H]5C[C@@H](C3)C[C@@H](C4)C5)co2)c1 | 35%
34 | O/N=C(\NCC1CCCCC1)c1ccc(Oc2cccc3ccccc23)nc1 | 24%
35 | CC(C)c1ccc(COc2ncccc2/C(=N/O)NC2CCCC2)cc1 | 21%
36 | COc1ccccc1Oc1ncccc1/C(=N/O)N1C(C)CCCC1C (configuration not stated) | 9%
37 | O/N=C(\NCc1ccccn1)c1cccnc1Oc1ccc(Cl)cc1 | 10%
38 | Cc1ccc(Oc2cc(/C(=N/O)NCc3ccccc3C)ccn2)c(C)c1 | 42%
39 | COc1cc(C)ccc1Oc1nc(C)ccc1/C(=N/O)NCc1ccccn1 | -7%
40 | CN(Cc1coc(-c2ccc(Cl)cc2Cl)n1)CC1OCCO1 | 30%
41 | CCCC(CCC)NCc1coc(-c2ccc(OCC)cc2)n1 | 99%
42 | N/C(=N\O)c1cccnc1OCc1ccccc1 | 9%
43 | C[C@@H]1C(NCc2coc(-c3ccc(O)cc3)n2)C[C@H]2C[C@@H]1C2(C)C (some centres not stated) | 26%
44 | O/N=C(\NC1CCc2ccccc21)c1cccnc1Oc1ccc2ccccc2c1 (configuration not stated) | 97%
45 | Fc1ccc(-c2nc(CN3CCC(N4CCCCC4)CC3)co2)cc1 | 4%
46 | O/N=C(\NC1CCCC1)c1ccnc(Oc2ccc(F)c(F)c2)c1 | 101%
47 | COc1cccc(OC)c1CNCc1coc(-c2ccc(C)cc2)n1 | 22%
48 | CCOc1ccccc1-c1nc(Cn2nc(N)cc2C)co1 | 5%

Row | Structure (SMILES) | % inhibition
49 | CC(C)(C)CNCc1coc(-c2ccc(Cl)cc2Cl)n1 | 14%
50 | Cc1ccc(Oc2nc(C)ccc2/C(=N/O)NCC2CC2)cc1 | 74%
51 | CSc1ccc(Oc2nc(C)ccc2/C(=N/O)NC2CCCCC2)cc1 | 1%
52 | CCc1ccc(Oc2ccc(/C(=N/O)N3CCSCC3)cn2)cc1 | 16%
53 | Cc1nccn1/C(=N\O)c1ccnc(Oc2cccc3cnccc23)c1 | 14%
54 | O/N=C(\NC1CCc2ccccc21)c1ccc(Oc2ccc(Cl)cc2)nc1 (configuration not stated) | -11%
55 | Cc1ccc(/C(=N/O)NCC2CCCCC2)c(Oc2ccc3ccccc3c2)n1 | 18%
56 | CN(Cc1cccnc1)/C(=N\O)c1ccc(Oc2ccc3ccccc3c2)nc1 | 9%
57 | Cc1ccc(-c2nc(CNC3CCN(Cc4ccccc4)C3)co2)cc1 (configuration not stated) | 17%
58 | CCOc1cccc(-c2nc(CNCCC3CCCN3C)co2)c1 (configuration not stated) | 99%
59 | Cc1ccccc1-c1nc(CN(Cc2ccccc2)C(C)C)co1 | 7%
60 | CCCN(CC1CC1)/C(=N\O)c1ccc(C)nc1Oc1cccc2cnccc12 | 23%
61 | CN(Cc1coc(-c2ccccc2F)n1)Cc1cccc2ccccc12 | -49%
62 | Brc1ccc(-c2nc(CNCCN3CCCCC3)co2)cc1 | 43%
63 | Cc1ccc(Oc2cc(/C(N)=N/O)ccn2)c2c1CCC2 | 16%
64 | C[C@H]1C(NCc2coc(-c3ccc(O)cc3)n2)C[C@@H]2C[C@H]1C2(C)C (some centres not stated) | 101%
65 | c1cncc(CN(Cc2cccnc2)Cc2coc(-c3cccc4ccccc34)n2)c1 | 47%
66 | C#CCNCc1coc(-c2ccc(Cl)cc2Cl)n1 | 3%
67 | COc1ccc(CNCc2coc(-c3cccc(F)c3)n2)cc1OC | 13%
68 | Cc1ccc(/C(=N/O)NCC(C)C)c(Oc2cccc(F)c2)n1 | 79%
69 | CC(C)N/C(=N\O)c1cccnc1Oc1ccccc1OCc1ccccc1 | -14%
70 | CN(/C(=N\O)c1ccc(Oc2ccc3oc4ccccc4c3c2)nc1)C1CCCCC1 | 22%
71 | Cc1cccc(N2CCN(Cc3coc(-c4ccccc4F)n3)CC2C)c1 (configuration not stated) | -21%
72 | CCOc1ccccc1-c1nc(CNC(C)C2CCCCC2)co1 (configuration not stated) | 98%

Row | Structure (SMILES) | % inhibition
73 | COc1cccc(-c2nc(CNCc3ccc(C(C)(C)C)cc3)co2)c1 | 5%
74 | COc1ccc(-c2nc(Cn3nc(C)cc3C)co2)cc1 | -6%
75 | COCC(C)NCc1coc(-c2cccc(C)c2)n1 (configuration not stated) | 19%
76 | COc1ccc(-c2nc(CNCCCN3CCCCC3C)co2)cc1 (configuration not stated) | 97%
77 | CCN(CC)CCCC(C)NCc1coc(-c2ccccc2Cl)n1 (configuration not stated) | 94%
78 | CCOc1cccc(-c2nc(CN3CCCN(C)CC3)co2)c1 | 2%
79 | CC(C)c1ccc(N/C(=N\O)c2ccc(Oc3ccc4oc5ccccc5c4c3)nc2)cc1 | 25%
80 | COc1ccc(-c2nc(Cn3nc(N)cc3C)co2)cc1 | 25%
81 | Cc1ccc(/C(=N/O)Nc2ccc(C(C)C)cc2)c(Oc2cc(Cl)ccc2Cl)n1 | 14%
82 | CCOc1ccc(-c2nc(CN(C)CC#N)co2)cc1 | 4%
83 | CC(C)c1cccc(Oc2cc(/C(=N/O)NC3CCc4ccccc43)ccn2)c1 (configuration not stated) | 4%
84 | COc1ccc(CNCc2coc(-c3cccc4ccccc34)n2)c(OC)c1 | 57%
85 | CN(Cc1ccco1)/C(=N\O)c1cccnc1Oc1ccc2c(c1)CCCC2 | -1%
86 | CCOc1ccc(-c2nc(CN3CC(C)OC(C)C3)co2)cc1 (configuration not stated) | -8%
87 | Cc1ccc(/C(=N/O)NC2CCC(C)CC2)c(Oc2ccc3oc4ccccc4c3c2)n1 (configuration not stated) | 3%
88 | COc1cc(C)ccc1Oc1nc(C)ccc1/C(=N/O)NCC(C)C | 100%
89 | O/N=C(\NC1CCCC1)c1ccc(Oc2ccc(Cl)cc2)nc1 | 98%
90 | CC(NCc1coc(-c2ccccc2Br)n1)C1CCCCC1 (configuration not stated) | -30% and -35%
91 | CC(NCc1coc(-c2ccc(Br)cc2)n1)C1CCCCC1 (configuration not stated) | 36%
92 | COc1ccc(Oc2nc(C)ccc2/C(=N/O)NC2CCC2)cc1 | -19%
93 | CC(C)c1ccccc1Oc1ncccc1/C(N)=N/O | 7%
94 | CCOc1ccccc1-c1nc(CNC2C[C@@H]3C[C@H]([C@H]2C)C3(C)C)co1 (some centres not stated) | 101%
95 | CCC(C)(C)N/C(=N\O)c1ccnc(Oc2cccc3ccc(C)nc23)c1 | 51%
96 | CN(Cc1ccco1)/C(=N\O)c1ccc(Oc2c(F)c(F)cc(F)c2F)nc1 | -10%

Row | Structure (SMILES) | % inhibition
97 | O/N=C(\NCC1CC1)c1cccnc1Oc1ccc2ccccc2c1 | 99%
98 | Brc1ccc(-c2nc(CNCc3ccccn3)co2)cc1 | -9%
99 | Cc1ccc(-c2nc(CN3CC[C@H]4CCCC[C@@H]4C3)co2)cc1 | 25%
100 | CSCCN/C(=N\O)c1cccnc1Oc1c(F)cccc1F | 78%
101 | Cc1cc(N2CCN(Cc3coc(-c4ccccc4Cl)n3)CC2)c2ccccc2n1 | 7%
102 | C(=C\c1ccccc1)/CN1CCN(Cc2coc(-c3cccc4ccccc34)n2)CC1 | 19%
103 | COc1cccc(Oc2ccc(/C(=N/O)NCC3CCCCC3)cn2)c1 | 87%
104 | CC(C)COc1ncccc1/C(=N/O)NCC1CCCO1 (configuration not stated) | 6%
105 | COc1ccc(-c2nc(CN(Cc3ccccn3)Cc3ccccn3)co2)cc1 | 46%
106 | CC1(C)Cc2cccc(Oc3ccc(/C(=N/O)NC4CCc5ccccc54)cn3)c2O1 (configuration not stated) | 10%
107 | COc1cc(CN(C)Cc2coc(-c3cccc4ccccc34)n2)cc(OC)c1OC | -3%
108 | Cc1ccc(/C(=N/O)NC2CCC2)c(Oc2ccc3ccccc3c2)n1 | 7%
109 | N#CCCN(Cc1coc(-c2ccc(Cl)cc2Cl)n1)CC1CCCO1 (configuration not stated) | 9%
110 | CC(C)c1nccn1Cc1coc(-c2ccc(Cl)cc2Cl)n1 | -20%
111 | C#CC(CC)(CC)NCc1coc(-c2ccc(OC)cc2)n1 | -8%
112 | CCOc1cccc(-c2nc(CN3CCCCC3)co2)c1 | -5%
113 | COCCN/C(=N\O)c1ccc(C)nc1Oc1ccc(SC)c(C)c1 | 98%
114 | COc1ccc(CN/C(=N\O)c2ccc(C)nc2Oc2cccc3c2CCCC3)cc1 | 1%
115 | CCCN/C(=N\O)c1cccnc1Oc1ccc(C)c2c1CCC2 | 42%
116 | NCCc1cn(Cc2coc(-c3ccccc3Br)n2)cn1 | -5%
117 | FC(F)(F)c1ccc(-c2nc(CN3CCN(c4ncccn4)CC3)co2)cc1 | 4%
